From publication PMC7862700, “An all-to-all approach to the identification of sequence-specific readers for epigenetic DNA modifications on cytosine”

Experiments:
Experiment in all cases: DAPPL (digital affinity profiling via proximity ligation, sequencing); 10 mM Tris-HCl pH 7.5, 50 mM NaCl, 1 mM DTT, 4% glycerol, room temperature, 30 min; GST-TFs on glutathione beads, 16-mer random dsDNA library, 0.1% formaldehyde crosslink after washing; high values mean tight binding
[1] = biological target: T1, FLI1 (Homo sapiens, UniProt Q01543 1-452); details: protein: recombinant; tags: N-terminal GST; dsDNA, one strand shown
T1 sequence: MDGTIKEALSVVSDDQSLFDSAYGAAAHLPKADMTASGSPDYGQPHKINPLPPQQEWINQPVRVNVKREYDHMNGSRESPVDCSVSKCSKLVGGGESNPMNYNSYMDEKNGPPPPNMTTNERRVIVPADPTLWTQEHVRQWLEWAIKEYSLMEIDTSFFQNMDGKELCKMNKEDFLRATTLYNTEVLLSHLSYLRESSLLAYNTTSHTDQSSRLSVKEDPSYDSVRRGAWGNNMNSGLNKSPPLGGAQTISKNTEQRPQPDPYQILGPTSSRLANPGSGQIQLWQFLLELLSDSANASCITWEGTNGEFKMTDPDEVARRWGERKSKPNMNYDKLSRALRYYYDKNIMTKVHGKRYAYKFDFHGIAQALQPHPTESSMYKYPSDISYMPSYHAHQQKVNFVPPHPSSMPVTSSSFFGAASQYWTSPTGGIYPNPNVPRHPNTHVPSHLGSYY
In short: (§1)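 Binding signal is defined as a hexamer's read frequency for one factor over its frequency for the tag-only sample. To obtain reads, GST-fused human transcription factors were expressed in yeast, captured on glutathione beads, barcoded with DNA and pooled with that sample. Pools met 200 nmole of a 16-mer random double-stranded DNA library in Tris/NaCl/DTT/glycerol buffer for 30 min at room temperature before washing, 0.1% formaldehyde crosslinking, proximity ligation (BsaI/T4 ligase, 1 h, 37 °C), PCR and Illumina NextSeq500 sequencing.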

[2] = biological target: T2, ELK1 (Homo sapiens, UniProt P19419 1-428); details: protein: recombinant; tags: N-terminal GST; dsDNA, one strand shown
T2 sequence: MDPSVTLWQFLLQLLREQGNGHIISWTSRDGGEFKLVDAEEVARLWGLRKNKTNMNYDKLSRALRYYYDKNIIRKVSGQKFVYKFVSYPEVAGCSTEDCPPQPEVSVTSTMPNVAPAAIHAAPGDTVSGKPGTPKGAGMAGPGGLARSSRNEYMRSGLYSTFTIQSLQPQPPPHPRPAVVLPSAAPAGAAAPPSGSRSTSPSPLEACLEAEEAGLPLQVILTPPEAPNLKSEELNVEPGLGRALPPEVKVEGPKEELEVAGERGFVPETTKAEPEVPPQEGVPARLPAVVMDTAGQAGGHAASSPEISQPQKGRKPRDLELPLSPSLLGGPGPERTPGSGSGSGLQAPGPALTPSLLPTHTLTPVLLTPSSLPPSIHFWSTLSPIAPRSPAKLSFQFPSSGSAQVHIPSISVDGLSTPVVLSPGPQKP
In short: as §1

[3] = biological target: T3, GABPA (Homo sapiens, UniProt Q06546 1-454); details: protein: recombinant; tags: N-terminal GST; dsDNA, one strand shown
T3 sequence: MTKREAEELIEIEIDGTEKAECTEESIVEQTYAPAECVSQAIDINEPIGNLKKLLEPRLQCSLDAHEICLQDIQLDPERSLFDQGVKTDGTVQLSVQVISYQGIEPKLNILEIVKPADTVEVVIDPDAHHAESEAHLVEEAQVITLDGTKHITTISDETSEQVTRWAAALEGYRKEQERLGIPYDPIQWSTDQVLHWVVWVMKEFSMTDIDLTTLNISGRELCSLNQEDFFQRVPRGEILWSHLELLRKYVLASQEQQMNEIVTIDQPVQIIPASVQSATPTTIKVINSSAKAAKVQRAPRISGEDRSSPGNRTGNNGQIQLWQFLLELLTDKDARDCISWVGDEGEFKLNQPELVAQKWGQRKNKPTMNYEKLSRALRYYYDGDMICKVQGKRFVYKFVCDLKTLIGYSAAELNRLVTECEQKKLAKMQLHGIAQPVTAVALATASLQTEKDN
In short: as §1

[4] = biological target: T4, ERG (Homo sapiens, UniProt P11308 1-479); details: protein: recombinant; tags: N-terminal GST; dsDNA, one strand shown
T4 sequence: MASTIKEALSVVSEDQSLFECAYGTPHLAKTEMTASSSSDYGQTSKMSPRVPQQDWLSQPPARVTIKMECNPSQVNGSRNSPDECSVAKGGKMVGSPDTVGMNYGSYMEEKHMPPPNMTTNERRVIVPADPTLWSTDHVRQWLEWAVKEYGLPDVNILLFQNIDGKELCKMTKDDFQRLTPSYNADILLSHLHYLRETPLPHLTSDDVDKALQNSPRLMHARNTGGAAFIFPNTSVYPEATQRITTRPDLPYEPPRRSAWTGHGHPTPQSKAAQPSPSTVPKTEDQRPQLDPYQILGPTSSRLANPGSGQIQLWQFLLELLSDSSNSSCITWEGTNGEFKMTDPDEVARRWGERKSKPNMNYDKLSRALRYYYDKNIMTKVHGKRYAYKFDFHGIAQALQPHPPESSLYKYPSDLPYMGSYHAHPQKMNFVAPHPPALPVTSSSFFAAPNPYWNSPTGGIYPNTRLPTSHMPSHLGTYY
In short: as §1

[5] = biological target: ELF1 (Homo sapiens, UniProt P32519 1-619); details: protein: recombinant; tags: N-terminal GST; dsDNA, one strand shown
Sequence of ELF1 (P32519 whole entry): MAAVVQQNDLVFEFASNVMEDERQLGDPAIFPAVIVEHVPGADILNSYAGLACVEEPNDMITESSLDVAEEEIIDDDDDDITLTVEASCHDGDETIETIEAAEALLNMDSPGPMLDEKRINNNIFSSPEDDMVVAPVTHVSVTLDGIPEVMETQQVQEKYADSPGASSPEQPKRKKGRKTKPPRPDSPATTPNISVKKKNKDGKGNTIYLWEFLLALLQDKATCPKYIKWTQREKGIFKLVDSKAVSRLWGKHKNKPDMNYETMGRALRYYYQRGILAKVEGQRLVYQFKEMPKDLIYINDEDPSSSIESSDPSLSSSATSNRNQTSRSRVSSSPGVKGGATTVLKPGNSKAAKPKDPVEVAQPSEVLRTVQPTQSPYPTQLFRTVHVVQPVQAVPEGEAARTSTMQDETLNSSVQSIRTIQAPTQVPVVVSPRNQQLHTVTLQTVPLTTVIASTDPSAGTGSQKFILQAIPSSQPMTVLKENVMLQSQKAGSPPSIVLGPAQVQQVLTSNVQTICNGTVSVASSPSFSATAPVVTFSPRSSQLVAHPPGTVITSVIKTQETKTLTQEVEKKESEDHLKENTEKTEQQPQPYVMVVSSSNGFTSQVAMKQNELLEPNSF
In short: as §1

[6] = biological target: T5, EHF (Homo sapiens, UniProt Q9NZC4 1-300); details: protein: recombinant; tags: N-terminal GST; dsDNA, one strand shown
T5 sequence: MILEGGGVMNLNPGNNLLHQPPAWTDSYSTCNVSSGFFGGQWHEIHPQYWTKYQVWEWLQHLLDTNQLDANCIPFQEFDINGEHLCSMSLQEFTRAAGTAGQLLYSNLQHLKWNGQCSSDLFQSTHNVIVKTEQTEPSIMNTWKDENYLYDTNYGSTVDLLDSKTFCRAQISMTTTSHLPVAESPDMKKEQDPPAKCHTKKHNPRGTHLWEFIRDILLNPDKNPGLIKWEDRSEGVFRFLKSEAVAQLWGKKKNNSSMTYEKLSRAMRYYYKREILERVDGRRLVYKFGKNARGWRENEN
In short: as §1

[7] = biological target: SPI1 (Homo sapiens, UniProt P17947 1-270); details: protein: recombinant; tags: N-terminal GST; dsDNA, one strand shown
In short: as §1

[8] = biological target: SPIB (Homo sapiens, UniProt Q01892 1-262); details: protein: recombinant; tags: N-terminal GST; dsDNA, one strand shown
Sequence of SPIB (Q01892 whole entry): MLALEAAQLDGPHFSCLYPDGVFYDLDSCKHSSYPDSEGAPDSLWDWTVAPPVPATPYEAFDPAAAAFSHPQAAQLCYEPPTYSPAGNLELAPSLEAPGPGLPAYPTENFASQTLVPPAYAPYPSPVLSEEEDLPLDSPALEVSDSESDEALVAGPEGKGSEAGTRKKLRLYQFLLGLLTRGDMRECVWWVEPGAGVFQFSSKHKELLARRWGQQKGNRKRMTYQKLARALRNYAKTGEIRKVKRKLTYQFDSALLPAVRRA
In short: as §1

[9] = biological target: T6, ELK3 (Homo sapiens, UniProt P41970 1-407); details: protein: recombinant; tags: N-terminal GST; dsDNA, one strand shown
T6 sequence: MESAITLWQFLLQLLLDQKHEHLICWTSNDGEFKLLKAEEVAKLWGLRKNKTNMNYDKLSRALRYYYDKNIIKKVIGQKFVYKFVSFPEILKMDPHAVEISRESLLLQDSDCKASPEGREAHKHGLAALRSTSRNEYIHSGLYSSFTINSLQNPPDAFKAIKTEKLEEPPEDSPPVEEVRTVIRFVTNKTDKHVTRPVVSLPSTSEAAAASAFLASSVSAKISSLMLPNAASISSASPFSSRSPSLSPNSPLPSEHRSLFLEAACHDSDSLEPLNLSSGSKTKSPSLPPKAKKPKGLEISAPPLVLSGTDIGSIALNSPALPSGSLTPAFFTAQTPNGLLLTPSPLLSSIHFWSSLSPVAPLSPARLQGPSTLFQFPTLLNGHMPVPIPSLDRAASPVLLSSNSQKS
In short: as §1

[10] = biological target: T7, FEV (Homo sapiens, UniProt Q99581 1-238); details: protein: recombinant; tags: N-terminal GST; dsDNA, one strand shown
T7 sequence: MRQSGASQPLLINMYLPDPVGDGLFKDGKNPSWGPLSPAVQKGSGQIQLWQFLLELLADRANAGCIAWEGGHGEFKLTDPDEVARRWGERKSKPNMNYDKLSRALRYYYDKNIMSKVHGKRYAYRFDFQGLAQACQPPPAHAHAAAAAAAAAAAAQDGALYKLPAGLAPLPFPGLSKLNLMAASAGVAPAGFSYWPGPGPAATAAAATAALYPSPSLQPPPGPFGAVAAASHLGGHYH
In short: as §1

[11] = biological target: ETV5 (Homo sapiens, UniProt P41161 1-510); details: protein: recombinant; tags: N-terminal GST; dsDNA, one strand shown
Sequence of ETV5 (P41161 whole entry): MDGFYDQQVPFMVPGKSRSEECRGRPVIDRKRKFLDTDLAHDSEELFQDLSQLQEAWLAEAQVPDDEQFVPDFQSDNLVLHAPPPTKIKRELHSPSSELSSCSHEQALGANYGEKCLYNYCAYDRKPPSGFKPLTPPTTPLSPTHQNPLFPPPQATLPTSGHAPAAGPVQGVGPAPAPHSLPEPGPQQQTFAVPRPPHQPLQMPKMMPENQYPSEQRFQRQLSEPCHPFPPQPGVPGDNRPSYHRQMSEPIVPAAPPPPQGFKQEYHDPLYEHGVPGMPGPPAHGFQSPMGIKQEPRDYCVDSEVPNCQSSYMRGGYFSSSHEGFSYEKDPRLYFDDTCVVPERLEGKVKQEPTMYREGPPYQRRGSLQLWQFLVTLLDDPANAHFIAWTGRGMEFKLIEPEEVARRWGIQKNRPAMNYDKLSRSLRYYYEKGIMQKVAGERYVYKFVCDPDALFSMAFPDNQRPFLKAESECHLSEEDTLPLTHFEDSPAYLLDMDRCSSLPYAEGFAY
In short: as §1

[12] = biological target: HSF1 (Homo sapiens, UniProt Q00613 1-529); details: protein: recombinant; tags: N-terminal GST; chain copies: 3; dsDNA, one strand shown
Sequence of HSF1 (Q00613 whole entry): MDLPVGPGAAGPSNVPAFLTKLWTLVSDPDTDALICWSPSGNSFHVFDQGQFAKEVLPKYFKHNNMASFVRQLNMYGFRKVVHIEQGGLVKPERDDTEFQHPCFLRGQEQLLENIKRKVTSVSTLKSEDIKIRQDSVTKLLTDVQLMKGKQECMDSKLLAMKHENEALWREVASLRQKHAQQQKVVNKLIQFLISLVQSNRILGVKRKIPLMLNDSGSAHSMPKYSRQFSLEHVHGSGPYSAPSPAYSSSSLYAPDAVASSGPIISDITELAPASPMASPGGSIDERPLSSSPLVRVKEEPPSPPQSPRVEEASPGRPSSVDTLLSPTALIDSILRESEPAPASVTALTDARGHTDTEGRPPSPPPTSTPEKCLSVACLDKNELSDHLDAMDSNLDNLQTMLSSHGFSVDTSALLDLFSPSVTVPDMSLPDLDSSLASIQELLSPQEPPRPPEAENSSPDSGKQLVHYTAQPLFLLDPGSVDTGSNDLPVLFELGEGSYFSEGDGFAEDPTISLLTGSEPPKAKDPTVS
In short: as §1

[13] = biological target: T8, SPIC (Homo sapiens, UniProt Q8N5J4 1-248); details: protein: recombinant; tags: N-terminal GST; dsDNA, one strand shown
T8 sequence: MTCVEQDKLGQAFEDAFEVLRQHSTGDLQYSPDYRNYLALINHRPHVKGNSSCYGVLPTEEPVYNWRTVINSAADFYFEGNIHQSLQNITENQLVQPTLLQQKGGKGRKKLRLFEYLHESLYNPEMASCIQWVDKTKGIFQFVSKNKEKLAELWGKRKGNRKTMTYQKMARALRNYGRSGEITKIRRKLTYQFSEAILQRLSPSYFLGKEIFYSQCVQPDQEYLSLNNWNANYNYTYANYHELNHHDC
In short: as §1

[14] = biological target: ELF4 (Homo sapiens, UniProt Q99607 1-663); details: protein: recombinant; tags: N-terminal GST; dsDNA, one strand shown
Sequence of ELF4 (Q99607 whole entry): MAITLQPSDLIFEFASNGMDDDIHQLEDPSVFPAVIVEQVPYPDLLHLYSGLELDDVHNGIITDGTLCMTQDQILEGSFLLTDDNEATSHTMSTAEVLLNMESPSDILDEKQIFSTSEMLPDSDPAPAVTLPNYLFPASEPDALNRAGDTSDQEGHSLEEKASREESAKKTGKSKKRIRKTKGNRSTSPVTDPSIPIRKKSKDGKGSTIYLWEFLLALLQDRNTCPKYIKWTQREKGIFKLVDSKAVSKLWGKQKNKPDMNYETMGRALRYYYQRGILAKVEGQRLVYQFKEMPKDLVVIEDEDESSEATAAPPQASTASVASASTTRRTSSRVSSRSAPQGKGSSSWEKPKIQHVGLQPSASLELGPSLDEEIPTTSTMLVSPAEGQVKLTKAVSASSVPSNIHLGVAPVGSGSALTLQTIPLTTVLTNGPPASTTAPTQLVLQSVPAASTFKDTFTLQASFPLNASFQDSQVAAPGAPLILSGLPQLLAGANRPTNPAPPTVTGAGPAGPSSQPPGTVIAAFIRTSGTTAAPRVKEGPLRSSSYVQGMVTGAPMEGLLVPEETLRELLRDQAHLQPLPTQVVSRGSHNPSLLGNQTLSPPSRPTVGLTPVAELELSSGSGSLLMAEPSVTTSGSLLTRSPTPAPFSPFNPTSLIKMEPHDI
In short: as §1

[15] = biological target: T9, ELK4 (Homo sapiens, UniProt P28324-2 1-405); details: protein: recombinant; tags: N-terminal GST; dsDNA, one strand shown
T9 sequence: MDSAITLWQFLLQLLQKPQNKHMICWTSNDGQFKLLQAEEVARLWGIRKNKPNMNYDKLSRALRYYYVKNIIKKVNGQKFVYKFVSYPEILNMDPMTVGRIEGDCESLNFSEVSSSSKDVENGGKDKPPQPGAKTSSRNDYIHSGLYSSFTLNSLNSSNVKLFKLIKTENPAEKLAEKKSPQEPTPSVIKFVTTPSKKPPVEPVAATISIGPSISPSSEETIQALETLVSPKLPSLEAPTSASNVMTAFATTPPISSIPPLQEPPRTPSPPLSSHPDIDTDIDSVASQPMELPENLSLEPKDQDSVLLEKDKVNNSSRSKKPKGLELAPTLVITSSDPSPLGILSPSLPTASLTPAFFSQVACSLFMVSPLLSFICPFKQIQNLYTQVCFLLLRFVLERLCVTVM
In short: as §1

[16] = biological target: T10, ETV2 (Homo sapiens, UniProt O00321 1-342); details: protein: recombinant; tags: N-terminal GST; dsDNA, one strand shown
T10 sequence: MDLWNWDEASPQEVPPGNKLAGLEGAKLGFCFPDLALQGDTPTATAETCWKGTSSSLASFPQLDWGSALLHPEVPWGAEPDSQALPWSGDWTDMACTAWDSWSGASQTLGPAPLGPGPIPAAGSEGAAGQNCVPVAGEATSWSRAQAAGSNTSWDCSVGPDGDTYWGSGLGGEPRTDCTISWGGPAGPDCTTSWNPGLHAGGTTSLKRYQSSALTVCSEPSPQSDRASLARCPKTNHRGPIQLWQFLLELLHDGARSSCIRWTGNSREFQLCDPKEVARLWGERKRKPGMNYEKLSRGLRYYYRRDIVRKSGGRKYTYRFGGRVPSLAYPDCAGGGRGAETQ
In short: as §1

[17] = biological target: T11, ELF3 (Homo sapiens, UniProt P78545 1-371); details: protein: recombinant; tags: N-terminal GST; dsDNA, one strand shown
T11 sequence: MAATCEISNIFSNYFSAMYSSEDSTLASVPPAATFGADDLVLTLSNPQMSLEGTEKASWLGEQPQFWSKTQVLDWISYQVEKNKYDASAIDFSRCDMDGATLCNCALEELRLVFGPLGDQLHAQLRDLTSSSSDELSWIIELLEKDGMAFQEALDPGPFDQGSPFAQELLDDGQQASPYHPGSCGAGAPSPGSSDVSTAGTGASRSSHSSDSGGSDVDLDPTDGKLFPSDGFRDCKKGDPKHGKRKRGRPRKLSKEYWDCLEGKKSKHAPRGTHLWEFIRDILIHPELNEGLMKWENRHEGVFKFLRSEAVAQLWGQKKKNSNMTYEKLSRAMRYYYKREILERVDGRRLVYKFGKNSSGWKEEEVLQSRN
In short: as §1

[18] = biological target: CRX (Homo sapiens, UniProt O43186 1-299); details: protein: recombinant; tags: N-terminal GST; dsDNA, one strand shown
Sequence of CRX (O43186 whole entry): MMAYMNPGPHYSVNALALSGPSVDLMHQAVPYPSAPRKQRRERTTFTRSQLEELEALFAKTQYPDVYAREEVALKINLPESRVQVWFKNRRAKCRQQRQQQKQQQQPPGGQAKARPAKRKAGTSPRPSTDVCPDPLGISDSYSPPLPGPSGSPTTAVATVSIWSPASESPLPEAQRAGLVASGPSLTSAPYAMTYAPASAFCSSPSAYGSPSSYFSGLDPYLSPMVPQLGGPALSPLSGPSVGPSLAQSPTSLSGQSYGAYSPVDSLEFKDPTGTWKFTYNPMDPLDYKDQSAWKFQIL
In short: as §1

[19] = biological target: ETV1 (Homo sapiens, UniProt P50549 1-477); details: protein: recombinant; tags: N-terminal GST; dsDNA, one strand shown
Sequence of ETV1 (P50549 whole entry): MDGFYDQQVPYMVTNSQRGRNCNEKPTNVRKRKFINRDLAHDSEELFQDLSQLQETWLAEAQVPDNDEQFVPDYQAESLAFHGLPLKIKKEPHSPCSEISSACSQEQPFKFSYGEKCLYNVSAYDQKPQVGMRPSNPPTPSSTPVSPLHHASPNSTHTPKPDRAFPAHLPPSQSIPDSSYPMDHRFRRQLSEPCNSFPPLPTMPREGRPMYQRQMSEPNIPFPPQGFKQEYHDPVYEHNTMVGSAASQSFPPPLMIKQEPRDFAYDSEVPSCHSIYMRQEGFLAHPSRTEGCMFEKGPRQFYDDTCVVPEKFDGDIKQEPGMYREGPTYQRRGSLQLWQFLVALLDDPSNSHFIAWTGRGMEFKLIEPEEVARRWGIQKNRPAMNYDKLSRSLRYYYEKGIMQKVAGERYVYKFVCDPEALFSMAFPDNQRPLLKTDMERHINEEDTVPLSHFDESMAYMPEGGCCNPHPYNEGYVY
In short: as §1

**Q.** Which results are given for GTACTT?
**A.** binding signal [1]: 1.92 fold enrichment (6-mer frequency, TF over GST control); binding signal [2]: 2.32 fold enrichment (6-mer frequency, TF over GST control); binding signal [3]: 1.81 fold enrichment (6-mer frequency, TF over GST control); binding signal [4]: 1.88 fold enrichment (6-mer frequency, TF over GST control); binding signal [5]: 1.9 fold enrichment (6-mer frequency, TF over GST control); binding signal [6]: 1.96 fold enrichment (6-mer frequency, TF over GST control); binding signal [7]: 1.94 fold enrichment (6-mer frequency, TF over GST control); binding signal [8]: 1.78 fold enrichment (6-mer frequency, TF over GST control); binding signal [9]: 2.51 fold enrichment (6-mer frequency, TF over GST control); binding signal [10]: 2.21 fold enrichment (6-mer frequency, TF over GST control); binding signal [11]: 1.95 fold enrichment (6-mer frequency, TF over GST control); binding signal [12]: 1.35 fold enrichment (6-mer frequency, TF over GST control); binding signal [13]: 1.86 fold enrichment (6-mer frequency, TF over GST control); binding signal [14]: 1.86 fold enrichment (6-mer frequency, TF over GST control); binding signal [15]: 1.78 fold enrichment (6-mer frequency, TF over GST control); binding signal [16]: 1.88 fold enrichment (6-mer frequency, TF over GST control); binding signal [17]: 2.04 fold enrichment (6-mer frequency, TF over GST control); binding signal [18]: 1.6 fold enrichment (6-mer frequency, TF over GST control); binding signal [19]: 2.05 fold enrichment (6-mer frequency, TF over GST control)
